From ChEMBL document CHEMBL3988442, “University of Dundee, Small-Polar-MMV Screening Library” (2021)
The campaign covered roughly 48,000 compounds. About 13,000 (27%) showed an effect of 50% or more. The list shows a part of the results.

System: Wolbachia pipientis
Test: Anti-Wolbachia Cell-Based Screen
Assay type: functional
Set-up: scale not given: in the data most compounds retested in dose-response had high values
Settings: 5 µM

Row | SMILES | Percent Effect [%]
1 | N#Cc1ccccc1CN1CCC(CN2CCOCC2)C1 (configuration not stated) | 95.83
2 | CC(C)c1nnc2sc(CC3CCS(=O)(=O)C3)nn12 (configuration not stated) | 8.57
3 | Cc1c(NCc2ccc(C#N)cc2)cccc1S(=O)(=O)NC1CC1 | -7.698
4 | Cc1noc(C2CCCN(C(=O)c3cc(Cl)c(Cl)n3C)C2)n1 (configuration not stated) | 3.125
5 | C=C(C)CN(CC)C(=O)c1cc(F)ccc1NS(C)(=O)=O | 23.28
6 | CCSc1ncc(CN2CCN(c3nc(C)cnc3C)CC2)cn1 | -7.047
7 | CCN1CCCC(CNC(=O)C2(c3cc(C)cc(C)c3)CCC2)C1 (configuration not stated) | 97.54
8 | CC(C)NC(=O)N1CCC2(CC1)Cc1ccccc1CNC2=O | 106.4
9 | O=C(NC[C@]12COC[C@H]1CN(Cc1nccs1)C2)N1CCCC1.O=C(O)C(F)(F)F | 28.78
10 | Cc1ccoc1C(=O)N1C[C@@H](N2CCN(C)CC2)[C@H]2OCCC[C@H]21.O=C(O)C(F)(F)F.O=C(O)C(F)(F)F | -7.066
11 | Cc1cccc(CN2CCC3(CCCN(C(=O)N4CCCC4)C3)C2=O)n1.O=C(O)C(F)(F)F (configuration not stated) | -13.65
12 | CN(C)c1cc(C(F)(F)F)nc(N2CCCC2c2ccccn2)n1 (configuration not stated) | 96.36
13 | Cc1cc(CC(=O)N(C)Cc2cccc(OC(C)C)c2)n[nH]1 | 0.9226
14 | Cc1n[nH]cc1CNC1(c2ccc(Br)cc2)CC1 | -6.578
15 | CSc1ncc(CNCC2(N3CCCCC3)Cc3ccccc3C2)cn1 | -2.025
16 | Cc1ccc(C(=O)N(Cc2cccc(F)c2)C2CC2)c(=O)[nH]1 | -0.8552
17 | O=C(NCCN1CCOCC1)C(OC1CCCC1)c1ccccc1 (configuration not stated) | 1.172
18 | O=C(O)C(F)(F)F.O=C(c1ccccc1-c1ccccc1)N1C[C@@H]2CNC[C@]2(C(=O)O)C1 | 7.106
19 | O=C(CCc1cnn(-c2ccccc2)c1)N1CCCC(n2cccn2)C1 (configuration not stated) | -6.718
20 | CCCS(=O)(=O)N(C)C(=O)CCc1ccccc1 | -9.766
21 | CC[C@H]1COCCN1C(=O)c1ccc(OC)c(N2CCOCC2)c1 | 7.42

Row | SMILES | Percent Effect [%]
22 | NC(=O)CN1CCC(NC(=O)N2CCCC2c2ccsc2)CC1 (configuration not stated) | -19.01
23 | CNC(=O)c1cc2c(nc1N(C)C)CCN(S(=O)(=O)N(C)C)CC2.O=C(O)C(F)(F)F | -4.998
24 | N#Cc1ccccc1C(=O)N1C[C@H]2CC[C@@H]1CN(Cc1ccccc1)C2 | 1.705
25 | O=C(NCCn1ccnc1)C1(c2ccc3c(c2)OCCO3)CCCC1 | 33.12
26 | Cc1ncncc1C(=O)N1CCC(O)(CN(C)Cc2ccc(F)cc2)C1 (configuration not stated) | 90.38
27 | c1cnn(CC2CN(c3ncnc4ccsc34)CCO2)c1 (configuration not stated) | -13.22
28 | Cc1cccc(N(CC(=O)N2CCCCC2)Cc2ccno2)c1 | 2.857
29 | CN(CC1CC1)C(=O)CN1CCCC1c1cnn(C)c1 (configuration not stated) | -56.85
30 | CCC(CO)N(Cc1cccc(O)c1)Cc1ccccc1C (configuration not stated) | -1.955
31 | COCCNC(=O)c1cc2c(nc1O)CC(c1cccs1)CC2=O (configuration not stated) | 7.497
32 | CC1CCCN(Cc2ccc(OCc3nccn3C)cc2)C1 (configuration not stated) | 64.75
33 | O=C(O)C(F)(F)F.c1cnc(N2CCO[C@H]3CN(Cc4csnn4)C[C@H]32)cn1 | 6.84
34 | CC1CN(C)c2ccccc2CN1C(=O)c1cscn1 (configuration not stated) | -10.99
35 | CCn1c(CNC(=O)c2ccc(N(C)C)nc2)nc2ccccc21 | 8.635
36 | CCn1cnnc1CN(C)C(=O)C1CCC(=O)N(CC2CCCCC2)C1 (configuration not stated) | 6.192
37 | Cc1ccc(CNC(=O)NC(C)Cn2cccn2)cn1 (configuration not stated) | 102.7
38 | CN1CCC(Cc2noc(CC3CC3)n2)CC1 | 7.965
39 | CCCS(=O)(=O)N1CCCC1c1cccc(N(C)C)c1 (configuration not stated) | 5.298
40 | Cc1noc(-c2cccnc2N2CCN(c3cnn(C)c3)CC2)n1 | -14.91
41 | CC(C)c1n[nH]c(C2CN(C(=O)Cn3ccccc3=O)CCO2)n1 (configuration not stated) | 111.9
42 | Cc1cc(CNc2ccc(-c3nc(C4CC4)no3)cn2)no1 | -5.978

Row | SMILES | Percent Effect [%]
43 | COCCNC(=O)Nc1cccc(COCCOC(C)C)c1 | -33.02
44 | Cc1cccc(S(=O)(=O)N2CC[C@H]3[C@H]2CCN3c2ncccn2)c1.O=C(O)C(F)(F)F | -3.796
45 | COc1ccc(-n2nc(C(C)C)nc2Cn2cncn2)cc1 | 2.008
46 | O=C(C(CNCc1ccncc1)c1ccccc1)N1CCOCC1 (configuration not stated) | 0.2839
47 | CCn1nnc(NCc2ccccc2OCc2ccc(Cl)cc2)n1 | 122
48 | Cc1cc(CN(CCO)c2ccc(Br)cc2)on1 | -2.085
49 | NCc1cn(CC2CCCN(C(=O)NCCc3ccc(F)cc3)C2)nn1 (configuration not stated) | -14.7
50 | COCC(=O)N1CCC2(CC1)CC(COC)N(Cc1ccccn1)C2.O=C(O)C(F)(F)F (configuration not stated) | 100.7
51 | Cc1cc(C(F)(F)F)nc(N2CCN(Cc3nccn3C)CC2)n1 | -22.48
52 | O=C(Nc1ccccc1)C1CN(Cc2nccs2)CC12CCOCC2 (configuration not stated) | -7.197
53 | Cc1c[nH]nc1C1CCCN1Cc1ncc[nH]1.O=CO (configuration not stated) | 85.61
54 | O=C(NCc1ccc(Cl)cc1)[C@@H]1Cc2[nH]cnc2CN1CC1CC1 | 10.78
55 | CN(C)CCO[C@H]1CN(C(=O)c2ccc3c(c2)OCO3)[C@@H]2COC[C@H]12 | -7.678
56 | Cn1cc(C(=O)Nc2ccnc(Oc3ccccc3)c2)ccc1=O | -17.65
57 | O=C(C1CC1)N1CCN(Cc2coc(-c3ccc(Cl)cc3)n2)CC1 | 3.08
58 | O=C(c1ccco1)N1CC(S(=O)(=O)c2ccc(Cl)cc2)C1 | 72.73
59 | CN(CC(=O)N1CCCCC1c1nccs1)C1CC1 (configuration not stated) | 114.2
60 | COc1cc(C(C)=O)ccc1SCC(=O)Nc1cc(C)n[nH]1 | 8.192
61 | CCOC(=O)[C@]12CCCN(Cc3nccs3)C[C@H]1CN(CCN(C)C)C2.O=C(O)C(F)(F)F.O=C(O)C(F)(F)F.O=C(O)C(F)(F)F | 8.148
62 | COc1cc(C)ccc1OCc1nc(C(=O)N2CCCNC(=O)C2)co1 | 5.427
